Compound activity deposited in PubChem BioAssay by The Scripps Research Institute Molecular Screening Center.
Shown are actives, neighbours in structure and some others; about 4.1% of the full set was active somewhere.
ssDAF-12 act: activators of S. stercoralis DAF-12 nuclear receptor; HEK293 ssDAF-12/GRIP1 lit1-tk-luc reporter, luminescence; % of 3 µM dafachronic acid response; activation, % at 6.8 µM; hit rate 1% among 370,000;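 active = activation above the mean over all tested compounds plus 3 SD, cut at about 0.9% in these data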;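 also: 0% = DMSO-only wells and 100% = 3 µM delta7-dafachronic acid wells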
hgDAF12 agonist: activates the H. glycines DAF-12 receptor ligand-binding domain; HEK293 GAL4-hgDAF12 UAS-luciferase reporter, agonist luminescence; normalized to butyrate control; activation, % at 6.8 µM; hit rate 1.8% among 370,000;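 active = activation above a cutoff set at the mean of all screened compounds plus 3 SD, cut at about 10% in these data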;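 also: 0% = DMSO wells and 100% = sodium butyrate wells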
DAX1 inh-1: DAX1 (NR0B1) inhibition, primary screen; HEK293T StAR-luciferase reporter, SF-1/DAX-1 repression relief; hit rate 1.1% among 370,000; inhibition, % at 6.8 µM; AID 652010;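 active = inhibition above the mean over all tested compounds plus 3 SD, cut at about 3.6% in these data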;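 also: 0% = DAX-1 cells with DMSO and 100% = cells lacking DAX-1 with DMSO; higher inhibition means more luminescence from relief of DAX-1 repression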
DAX1 inh-2: inhibitors of human orphan nuclear receptor DAX1 (NR0B1) | P51843 | HEK293 Gal4-DAX1 luciferase reporter, luminescence | inhibition, % at 6.75 µM | hit rate 0.99% among 340,000 | AID 504766;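 active = inhibition above the mean over all tested compounds plus 3 SD, cut at about 4.2% in these data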;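 also: 0% = DAX1-transfected cells with DMSO and 100% = empty-vector control cells with DMSO; inhibition shows as a rise in luminescence from relieved DAX1 repression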
Target sequence (P51843 207-470 limits assumed): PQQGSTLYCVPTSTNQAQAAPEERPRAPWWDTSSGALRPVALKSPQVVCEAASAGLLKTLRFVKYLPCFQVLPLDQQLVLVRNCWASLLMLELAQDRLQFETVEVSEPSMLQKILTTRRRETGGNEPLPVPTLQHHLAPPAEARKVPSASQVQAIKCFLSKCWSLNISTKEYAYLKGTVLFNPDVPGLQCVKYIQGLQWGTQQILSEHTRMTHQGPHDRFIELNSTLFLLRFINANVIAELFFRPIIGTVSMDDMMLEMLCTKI
hcDAF-12 act: activates DAF-12 receptor from parasite H. contortus; AID 652067; hit rate 1.4% among 370,000; activation, % at 6.8 µM; HEK293 hcDAF-12 lit1-tk-luc reporter, luminescence; 0% DMSO, 100% Δ7-dafachronic acid;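 active = activation above the mean of all tested compounds plus 3 SD, cut at about 5.5% in these data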;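 also: 100% = response to 3 µM Δ7-dafachronic acid high control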
DAX1 conf: confirmation of human DAX1 (NR0B1) inhibitors; shares compounds with DAX1 inh-1; HEK293T StAR-promoter luciferase reporter, SF-1/DAX-1 repression; inhibition, % at 6.8 µM; hit rate 87% among 2,400; AID 652134;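 active = inhibition above the average of every tested compound plus 3 SD, cut at about 3.8% in these data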;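 also: 0% = DAX-1 cells with DMSO and 100% = no DAX-1 control cells with DMSO; active compounds raise luminescence by relieving repression of the StAR reporter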
SF1 mutant ctr: counter-screen for DAX1 inhibitors: nonselective inhibitors with SF-1 AF2 mutant | hit rate 78% among 2,400 | shares compounds with DAX1 inh-1 | HEK293 StAR-luciferase, luminescence | AID 652136 | inhibition, % at 6.8 µM;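 active = inhibition above the mean of all tested compounds plus 3 SD, cut at about 3% in these data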;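 also: 0% = DAX-1 transfected cells with DMSO and 100% = cells without DAX-1 with DMSO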
* = called active by the depositor; · = no result shown.

SMILES	ssDAF-12 act	hgDAF12 agonist	DAX1 inh-1	DAX1 inh-2	hcDAF-12 act	DAX1 conf	SF1 mutant ctr
Cn1ccnc1SCC(=O)Nc1ccc(SC(F)F)cc1	0	5	6.2*	1	2	8.4*	5.3*
CC(C)n1c2ccccc2c2cc([N+](=O)[O-])ccc21	-2	-1	0	2	-2	·	·
COC(=O)CSc1nc(-c2cccs2)ccc1C#N	1.8*	12*	5.9*	4	6.5*	9.9*	8.2*
N#Cc1c(NC(=O)c2ccco2)sc2c1CCC2	-1	11*	9.4*	0	3	9.1*	3.7*
CCN(CC)CCn1c(NCc2ccc(C)o2)nc2ccccc21	-1	-2	0	0	-1	·	·
Cc1c[nH]c2cccc(-c3ccc4c(c3)OCO4)c12	-1	8	0	·	-1	·	·
O=c1c(Br)c(N2CCCCC2)cnn1-c1ccccc1	-1	13*	4.6*	4.5*	3	10*	8.3*
Clc1ccc([C@H]2OC[C@@]3(CNCCc4c[nH]c5ccccc45)CS[C@H](c4ccc(Cl)cc4)N23)cc1	-1	1	0	·	-1	·	·
COc1ccc(Cl)cc1C(=O)NNC(=O)c1cccs1	0	9	3	3	2	·	·
CC(=O)Nc1cccc(C(=O)OCC(=O)c2ccccc2Cl)c1	0	10	5.1*	3	4	7.3*	5.6*
O=C(c1ccc(C#Cc2ccccc2)cc1)N1CCC(O)CC1	0	11*	4.9*	·	4	7.2*	4.1*
O=C(Nc1ccc(Cl)cc1F)C1CC1c1ccccc1 (stereo unspecified)	-1	3	0	-1	-1	·	·
C[C@@H]1CN([C@H](C)CO)C(=O)CCCn2nncc2CO[C@@H]1CN(C)S(=O)(=O)c1ccc2c(c1)OCCCO2	-1	3	4.8*	1	2	2	2
O=S1(=O)c2ccc(Br)cc2OC[C@H](Cc2ccccc2)N1Cc1cn(Cc2ccc(Br)cc2)nn1	-2	1	-1	·	1	·	·
Cc1ccc(O)c(C(C)c2c[nH]c3ccccc23)c1 (stereo unspecified)	0	-1	0	·	4	·	·
O=C(OC12CCCN(C1)/C(=C/c1ccccc1)C2)c1ccc(F)cc1 (stereo unspecified)	-1	1	1	·	5	·	·
O=C(CSc1nccc(=O)[nH]1)NCc1ccco1	0	0	0	4	-1	·	·
Cc1nc(NC(=O)CSC2=NCCS2)sc1C(=O)N(C)C	-1	3	12*	0	2	11*	4.5*
c1ccn2c(SCc3ccc4c(c3)OCCO4)nnc2c1	-1	4	4.5*	2	3	5.3*	3.5*
C/C(=N/NC(=O)c1ccoc1C)c1ccc(NC(=O)C2CCCC2)cc1	0	15*	6.1*	2	6.0*	5.3*	4.2*
CN(CCO)c1c2c(nc3cc(-c4cccc(F)c4)nn13)CCCC2	1	9	6.4*	1	3	10*	4.0*
CC(C)(C)c1ccc(C(=O)/C=C2\NC(=O)CS2)cc1	0	12*	5.2*	-1	6.1*	18*	9.2*
O=C(O)c1ccc(N/N=C/c2ccc3nccnc3c2)cc1	-4	-14	-2	-8	-6	·	·
O=C(Nc1ncc(Cc2ccccc2)s1)C1CCCO1 (stereo unspecified)	1	13*	8.3*	0	4	11*	4.8*
COC(=O)C1CN(Cc2cn(CCC3OCCO3)nn2)CCS(=O)(=O)N1Cc1ccc(OC)cc1 (stereo unspecified)	-1	0	0	·	-1	·	·
SMILES	ssDAF-12 act	hgDAF12 agonist	DAX1 inh-1	DAX1 inh-2	hcDAF-12 act	DAX1 conf	SF1 mutant ctr
Cc1ccc(NC(=O)CCc2c(C)nn(-c3ccc(N4CCCCC4)nn3)c2C)cc1F	0	11*	10*	0	1	8.2*	4.0*
COc1ccc(-c2ccc(NC(=O)c3ccc(Br)o3)cc2)nn1	0	4	5.2*	1	0	5.6*	4.2*
CCc1ccc(C(=O)NCC2(c3ccccc3)CCOCC2)o1	-1	13*	4.6*	1	3	6.7*	3.4*
CC(C)=CC(=O)Nc1ccc2c(c1)OCO2	0	10	6.1*	0	5	12*	7.7*
Fc1ccccc1-c1nc2ncccc2o1	-2	6	1	0	2	·	·
COc1ccc(CNC(=O)c2cc(-c3ccc(OC)c(OC)c3)on2)cc1	-1	-2	-1	0	-2	·	·
CC12CCC(=O)N1C(C(=O)NNC(=O)c1ccc(Br)cc1)CS2 (stereo unspecified)	-1	3	5.5*	2	-1	1	-1
Cc1cccc2nc(CSc3nc4cc([N+](=O)[O-])ccc4s3)cn12	-1	-1	-1	3	-2	·	·
O=C(Nc1ccc2nc3n(c(=O)c2c1)CCCCC3)c1ccccn1	0	13*	4.8*	2	2	9.1*	4.7*
CN(C)S(=O)(=O)c1ccc(C(=O)NCC2(N3CCCCC3)CCCCC2)cc1	-1	-1	6.0*	1	1	8.5*	3.3*
CC(=O)N1CCN(C(=O)c2cc3c(s2)CCCC3)CC1	0	2	4.6*	0	0	3	2
CN(C)CCCNC(=O)C[C@H]1C[C@H](C(=O)N2CCOCC2)[C@@]2(CCC3CCCC3)c3[nH]c4cc(-c5ccco5)ccc4c3CCN2C1=O	-1	1	0	0	-1	·	·
CCOC(=O)N1CCN(CC(O)COc2ccc(-c3ccccc3)cc2)CC1 (stereo unspecified)	-2	-2	-1	1	-2	·	·
CN1C(=O)c2cc(NC(=O)c3ccccc3)ccc2OC[C@H]2O[C@@H](CC(=O)NCC3CC3)CC[C@@H]21	-1	0	0	·	0	·	·
COc1ccc(-c2ccc(C(=O)Nc3ccc(OC)nc3)c3occc23)c(C)c1	-1	-4	-2	·	-3	·	·
COc1cccc(NC(=O)N2CCc3ccccc3C2)c1	0	8	6.1*	2	4	8.4*	7.1*
COc1cc(C)ccc1OCC(=O)Nc1ccc2c(c1)OCO2	0	9	6.2*	1	2	7.7*	6.3*
CCOC(=O)[C@]12CCCC=C1N(CCC1=CCCCC1)C(=O)[C@H](CC(=O)NCc1cccc3ccccc13)C2	-1	-3	-2	·	0	·	·
COc1cccc(NC(=O)c2sc3nc4n(c(=O)c3c2C)CCC4)c1	-1	6	4.7*	0	3	5.0*	5.9*
O=C(Nc1ccccc1F)N1CCc2ccccc2C1	0	7	6.4*	2	3	6.8*	7.1*
COc1ccccc1CN1CCC(CNS(=O)(=O)c2cc(-c3onc(C)c3C)ccc2OC)CC1	-2	-2	4.6*	1	-2	3	3.1*
Cc1ccc2nc(NC(=O)c3ccc(-c4nc5ccccc5s4)s3)sc2c1	-2	-9	-3	0	-3	·	·
